Source: paper PMC5700166
Numbering of substitutions follows the chain as printed.

Columns and labels:
Test in all cases: protein-binding microarray (PBM); PBM: ~300 nM protein, 6 mM HEPES pH 7.8, 80 mM KCl, 0.5 mM EDTA, 0.5 mM EGTA, 6% glycerol, 35 ng/ul poly-dIdC, 1% milk, 1 h, room temperature; Ap Aiptasia and Nv Nematostella (sea anemones) / Co Capsaspora / Aq Amphimedon (sponge) / Dm Drosophila / Hu human; RHD is the Rel homology domain; high values mean tight binding
Details in all cases: dsDNA, one strand shown
[1] = target: T1, GST-Ap-NF-kB RHD (Exaiptasia pallida (Aiptasia), UniProt A0A913YAJ5 2-422)
T1 sequence: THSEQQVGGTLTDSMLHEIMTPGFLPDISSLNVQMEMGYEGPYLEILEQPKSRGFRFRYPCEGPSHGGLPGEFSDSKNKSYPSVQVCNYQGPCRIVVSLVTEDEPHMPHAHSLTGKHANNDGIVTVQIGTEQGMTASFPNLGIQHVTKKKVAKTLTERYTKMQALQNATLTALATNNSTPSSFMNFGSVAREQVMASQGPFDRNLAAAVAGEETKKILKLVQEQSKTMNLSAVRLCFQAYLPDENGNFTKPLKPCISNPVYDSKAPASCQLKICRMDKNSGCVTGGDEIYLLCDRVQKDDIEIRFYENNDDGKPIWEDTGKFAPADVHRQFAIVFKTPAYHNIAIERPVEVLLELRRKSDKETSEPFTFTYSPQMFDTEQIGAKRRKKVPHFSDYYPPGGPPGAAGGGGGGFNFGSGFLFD

[2] = target: T2, GST-Nv-NF-kB (Cys allele) (Nematostella vectensis, UniProt E5G601 2-411)
T2 sequence: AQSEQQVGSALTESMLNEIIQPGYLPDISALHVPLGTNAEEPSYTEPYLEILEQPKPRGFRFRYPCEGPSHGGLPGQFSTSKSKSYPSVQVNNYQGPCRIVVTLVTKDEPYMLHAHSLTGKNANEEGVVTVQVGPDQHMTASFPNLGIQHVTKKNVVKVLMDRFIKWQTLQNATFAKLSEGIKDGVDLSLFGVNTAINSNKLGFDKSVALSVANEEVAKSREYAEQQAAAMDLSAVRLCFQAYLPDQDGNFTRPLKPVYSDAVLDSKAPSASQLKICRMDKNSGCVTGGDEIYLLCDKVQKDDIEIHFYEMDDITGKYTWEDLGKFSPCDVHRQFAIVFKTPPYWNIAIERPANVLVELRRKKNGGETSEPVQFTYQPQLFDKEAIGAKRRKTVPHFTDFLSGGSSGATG

[3] = target: T3, GST-Nv-NF-kB (Ser allele) (Nematostella vectensis, UniProt A7UNT2 2-411)
T3 sequence: T2 sequence with Q21R, C66S, S207N, E215Q, V217A, E225K, A268E, D399E

[4] = target: T4, GST-Co-NF-kB (Capsaspora owczarzaki, UniProt F1ARL5 200-546)
T4 sequence: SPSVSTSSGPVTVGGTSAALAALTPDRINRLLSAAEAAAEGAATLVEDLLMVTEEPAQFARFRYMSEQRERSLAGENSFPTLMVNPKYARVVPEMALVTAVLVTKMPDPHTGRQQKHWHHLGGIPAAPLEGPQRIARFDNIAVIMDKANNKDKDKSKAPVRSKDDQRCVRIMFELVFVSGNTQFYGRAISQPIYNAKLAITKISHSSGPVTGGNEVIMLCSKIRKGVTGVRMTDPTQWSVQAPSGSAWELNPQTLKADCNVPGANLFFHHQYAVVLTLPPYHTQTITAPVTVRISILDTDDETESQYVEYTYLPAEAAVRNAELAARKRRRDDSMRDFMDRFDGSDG

[5] = target: T5, GST-Dm-Relish (Drosophila melanogaster, UniProt Q94527 99-473)
T5 sequence: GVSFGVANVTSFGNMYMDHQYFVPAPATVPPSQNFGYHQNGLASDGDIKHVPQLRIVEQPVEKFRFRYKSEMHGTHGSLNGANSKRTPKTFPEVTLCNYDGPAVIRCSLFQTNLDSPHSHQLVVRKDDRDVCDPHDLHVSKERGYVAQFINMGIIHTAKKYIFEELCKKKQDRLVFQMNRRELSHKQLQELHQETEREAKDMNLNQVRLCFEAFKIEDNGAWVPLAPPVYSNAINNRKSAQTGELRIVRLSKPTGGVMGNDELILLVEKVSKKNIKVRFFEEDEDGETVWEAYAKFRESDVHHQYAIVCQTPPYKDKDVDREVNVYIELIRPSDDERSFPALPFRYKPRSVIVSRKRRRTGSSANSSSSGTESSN

[6] = target: T6, GST-Aq-NF-kB (Amphimedon queenslandica, UniProt A9Y5G7 2-389)
T6 sequence: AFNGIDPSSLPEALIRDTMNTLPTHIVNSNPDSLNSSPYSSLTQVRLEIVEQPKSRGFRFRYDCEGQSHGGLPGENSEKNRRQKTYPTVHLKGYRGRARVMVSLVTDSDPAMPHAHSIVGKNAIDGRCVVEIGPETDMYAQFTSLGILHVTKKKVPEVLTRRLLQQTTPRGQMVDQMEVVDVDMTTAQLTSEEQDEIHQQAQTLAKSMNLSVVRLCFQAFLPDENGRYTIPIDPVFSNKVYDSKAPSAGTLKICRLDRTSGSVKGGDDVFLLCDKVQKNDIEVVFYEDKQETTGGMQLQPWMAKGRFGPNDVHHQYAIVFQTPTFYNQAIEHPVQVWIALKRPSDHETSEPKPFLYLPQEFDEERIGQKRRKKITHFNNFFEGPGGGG

[7] = target: GST-Hu-p50 (Homo sapiens, UniProt P19838 7-356)
GST-Hu-p50, sequence (P19838 7-356): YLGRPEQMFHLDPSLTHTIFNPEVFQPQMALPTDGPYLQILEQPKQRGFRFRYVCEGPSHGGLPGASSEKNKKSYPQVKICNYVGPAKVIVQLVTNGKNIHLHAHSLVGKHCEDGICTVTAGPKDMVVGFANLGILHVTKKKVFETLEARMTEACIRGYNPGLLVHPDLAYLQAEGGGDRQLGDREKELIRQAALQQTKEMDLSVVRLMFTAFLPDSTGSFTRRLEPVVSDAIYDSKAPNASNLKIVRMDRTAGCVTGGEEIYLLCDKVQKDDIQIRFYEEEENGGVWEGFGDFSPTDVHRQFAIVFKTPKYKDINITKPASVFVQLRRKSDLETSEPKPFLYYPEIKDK

| Sequence | binding signal [1] [z-score] | binding signal [2] [z-score] | binding signal [3] [z-score] | binding signal [4] [z-score] | binding signal [5] [z-score] | binding signal [6] [z-score] | binding signal [7] [z-score] |
| --- | --- | --- | --- | --- | --- | --- | --- |
| CCGATTAACATCAGGGGAAGTAATGATGTTAATCGGGTCTTGATTCGCTTGACGCTGCTG | 4.58 | 6.3 | 7.78 | 5.87 | 6.8 | 4.63 | 5.36 |
| CCGATTAACATCAGGGGGATACATGATGTTAATCGGGTCTTGATTCGCTTGACGCTGCTG | 5.54 | 4.96 | 5.54 | 6.27 | 3.6 | 4.35 | 5.05 |
| CCGATTAACATCAAGGGGATTCCTGATGTTAATCGGGTCTTGATTCGCTTGACGCTGCTG | 10.4 | 10.4 | 9.96 | 2.68 | 9.9 | 7.84 | 7.29 |
| CCGATTAACATCAAAACTTCCCCTGATGTTAATCGGGTCTTGATTCGCTTGACGCTGCTG | 8.71 | 10.4 | 12.1 | 9.44 | 8.98 | 8.18 | 7.33 |
| CCGATTAACATCAGGGCCTCCCCTGATGTTAATCGGGTCTTGATTCGCTTGACGCTGCTG | 6.07 | 4.43 | 3.22 | 2.08 | 7.13 | 6.75 | 3.91 |
| CCGATTAACATCAAGGAGTTCCCTGATGTTAATCGGGTCTTGATTCGCTTGACGCTGCTG | 3.02 | 2.29 | 1.06 | 1.52 | 5.39 | 4.24 | 2.1 |
| CCGATTAACATCAAAGTCCCCCTTGATGTTAATCGGGTCTTGATTCGCTTGACGCTGCTG | 7 | 6.84 | 6.92 | 4.36 | 8.18 | 6.66 | 6.67 |
| CCGATTAACATCAGGGGAGTTACTGATGTTAATCGGGTCTTGATTCGCTTGACGCTGCTG | 5.46 | 4.25 | 4.83 | 3.43 | 7.83 | 5.17 | 4.45 |
| CCGATTAACATCATATTCCCCCATGATGTTAATCGGGTCTTGATTCGCTTGACGCTGCTG | 6.56 | 7.4 | 7.13 | 8.84 | 3.91 | 5.97 | 6.3 |
| CCGATTAACATCAAAATTTTCCCTGATGTTAATCGGGTCTTGATTCGCTTGACGCTGCTG | 5.5 | 8.54 | 10.1 | 6.32 | 5.19 | 7.04 | 5.99 |
| CCGATTAACATCACGGGGGGTACTGATGTTAATCGGGTCTTGATTCGCTTGACGCTGCTG | 5.05 | 3.22 | 3.15 | 4.54 | 3.63 | 3.58 | 3.25 |
| CCGATTAACATCACTTTTTCCCCTGATGTTAATCGGGTCTTGATTCGCTTGACGCTGCTG | 6.12 | 7.44 | 9.65 | 10.6 | 3.45 | 4.94 | 5.64 |
| CCGATTAACATCACGGGTTTTCCTGATGTTAATCGGGTCTTGATTCGCTTGACGCTGCTG | 2.91 | 2.73 | 1.9 | 1.18 | 4.43 | 4.99 | 2.29 |
| CCGATTAACATCATGGGGAAAAATGATGTTAATCGGGTCTTGATTCGCTTGACGCTGCTG | 5.03 | 6.62 | 8.82 | 9.78 | 2.39 | 4.9 | 5.43 |
| CCGATTAACATCAATATTCCCCATGATGTTAATCGGGTCTTGATTCGCTTGACGCTGCTG | 7.4 | 8.39 | 8.19 | 8.46 | 3.77 | 5.97 | 5.88 |
| CCGATTAACATCAGGGTATTTAATGATGTTAATCGGGTCTTGATTCGCTTGACGCTGCTG | 2.74 | 4.26 | 4.73 | 1.37 | 3.25 | 4.14 | 4.41 |
| CCGATTAACATCAGGGGAATAAATGATGTTAATCGGGTCTTGATTCGCTTGACGCTGCTG | 6.25 | 7.82 | 8.47 | 8.22 | 5.48 | 5.94 | 5.62 |
| CCGATTAACATCAGGGAATCTTATGATGTTAATCGGGTCTTGATTCGCTTGACGCTGCTG | 3.7 | 4.66 | 4.86 | 3.74 | 2.95 | 5.5 | 4.29 |
| CCGATTAACATCAAGAACCCCCGTGATGTTAATCGGGTCTTGATTCGCTTGACGCTGCTG | 6.68 | 4.55 | 5.31 | 3.25 | 8.39 | 5.21 | 5.41 |
| CCGATTAACATCACCCTTTTCCCTGATGTTAATCGGGTCTTGATTCGCTTGACGCTGCTG | 2.88 | 3.25 | 5.61 | 4.6 | 1.52 | 2.91 | 2.59 |
| CCGATTAACATCAACAATTTCCCTGATGTTAATCGGGTCTTGATTCGCTTGACGCTGCTG | 3.9 | 5.04 | 6.92 | 4.63 | 2.52 | 4.15 | 4.08 |
| CCGATTAACATCAGGGGAAAGGATGATGTTAATCGGGTCTTGATTCGCTTGACGCTGCTG | 4.44 | 5.7 | 6.71 | 4.77 | 1.2 | 4.14 | 3.87 |
